Nrf2 activator: activates Nrf2 signaling; AREc32 ARE-luciferase reporter (MCF7-derived line), luminescence, 24 h; 410,000 tested, 0.31% active; Potency, µM (top dose mostly 46.1 µM), most hits filed as activators; further: nearly all actives have a fitted effect of over 65% in size
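Steps: seed AREc32_Fluc cells (1000/well, 5% FBS OPTI-MEM); incubate overnight at 37 deg C; add 23 nL compound; incubate 24 hr; add Steady-Glo; hold 30 min RT; read luminescence.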
ERG Ets-DNA blk: ERG Ets/DNA interaction inhibition; P11308; fluorescence polarization, His-ERG Ets domain / labelled DNA; Potency, µM (highest dose often 76.9 µM), usual class: inhibitors; 370,000 tested, 0.028% active; active means well fitted inhibition curve with a large enough effect in the polarisation, with a control signal flat; inconclusive means small, poorly fitted or top-dose-only effect, or effect the other way, or a change in a side signal; inactive means no such curve, though single readings can be large or run the other way; the % refers to the polarisation;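 further: polarization taken with two DNA probes labelled with fluorescein and Texas red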
Target sequence (P11308 whole entry, looked up, the tested form may be a part): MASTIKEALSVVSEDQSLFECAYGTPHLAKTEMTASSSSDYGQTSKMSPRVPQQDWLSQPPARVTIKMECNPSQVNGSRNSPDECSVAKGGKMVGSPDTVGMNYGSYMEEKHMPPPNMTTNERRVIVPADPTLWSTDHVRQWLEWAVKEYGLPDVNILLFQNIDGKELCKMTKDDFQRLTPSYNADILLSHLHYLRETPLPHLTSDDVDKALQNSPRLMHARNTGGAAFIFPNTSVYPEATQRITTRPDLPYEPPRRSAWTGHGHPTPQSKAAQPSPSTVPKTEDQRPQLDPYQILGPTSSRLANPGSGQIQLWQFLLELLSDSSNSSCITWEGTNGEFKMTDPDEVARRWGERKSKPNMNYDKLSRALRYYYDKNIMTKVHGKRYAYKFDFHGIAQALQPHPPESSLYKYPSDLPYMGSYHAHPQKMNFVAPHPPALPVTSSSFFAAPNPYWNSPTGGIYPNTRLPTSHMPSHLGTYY
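His-tagged ERG Ets domain (1 uM in the protein solution; 300mM KCl, 50mM Tris-HCl, 1mM EDTA, 1mM DTT, pH 7.5) received compound, then a probe mix of 5 nM fluorescein-DNA and 100nM Texas-615-DNA. Fluorescence polarization was read for both dyes.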
Nrf2 block: inhibitors of Nrf2 signaling; A549 ARE-Fluc reporter, luciferase luminescence, 18-24 h; Potency, µM (highest dose often 46 µM), usual class: inhibitors; 360,000 tested, 2.1% active; further: nearly all actives have a fitted effect of over 60% in size
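Cells were seeded and rested 2 h, then exposed to compounds for 18-24 h. CellTiter-Fluor was read first as a viability measure. BugLite was added 15 min before the final luminescent read of ARE-luciferase activity in A549 cells.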
A549 viability: A549 cytotoxicity, counter-screen for Nrf2 inhibitors; Potency, µM (titrated, usually from 46 µM), actives largely listed as inhibitors; A549 ARE-Fluc cells, CellTiter-Fluor viability, 18-24 h; 390,000 tested, 0.16% active
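A549 ARE_Fluc cells in 5% FBS OPTI-MEM were exposed to compounds in concentration-response for 18-24 h at 37 deg C. Viability was read by CellTiter-Fluor fluorescence (Ex 405/Em 525) after 30 min, before the luciferase read.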
LDHA block: LDHA (human) enzyme inhibition; P00338; purified LDHA, NADH/diaphorase-resazurin fluorescence; stronger effect = lower value; activity change, % (values are at about 110 or 230 µM); 480,000 tested, 0.15% active; in the data active means activity change below about -30%; inconclusive means mostly about -25% to -30%
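Enzyme activity of human lactate dehydrogenase 5 (2 nM; 0.06 mM NADH, 0.2 mM pyruvate, 5 min, RT) is measured via a resazurin/diaphorase fluorescence readout of residual NADH.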
ALOX12 inh: inhibitors of human 12S-lipoxygenase ALOX12; purified 12hLO, xylenol orange hydroperoxide absorbance; Potency, µM (doses to about 108 µM), hits mostly inhibitors; 580,000 tested, 1.1% active; AID 1671190
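Purified human 12hLO at 150 nM in 25 mM Hepes, 0.01% Triton X-100, pH 7.0, preincubated 15 min at room temperature with compound. Reaction started with 40 uM arachidonic acid, 30 min at room temperature. Hydroperoxide measured by Fe-xylenol orange, 573/405 nm absorbance ratio.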
Of the large screens only hits and unclear results are named; the others gave an inactive call; ! = not confirmed by another sample. Rows were chosen to be rich in hits. Some 2.7% of all compounds tested hit in one or more screens of this group. Unless noted, the call rests on the fitted dose curve; in most records, active means well fitted curve in the direction sought with a large enough effect; inconclusive means small, poorly fitted or top-dose-only effect, or another doubt; inactive means no such curve, though single readings can be large; an effect the other way counts as inactive or inconclusive.

C=CCOc1cccc(CNC(C)(C)CO)c1	ALOX12 inh inconclusive (no result: Nrf2 activator, ERG Ets-DNA blk, Nrf2 block, A549 viability)
COc1ccc(NC(=O)CN(C)C(=O)c2cc(-c3ccco3)nc3ccccc23)cc1	ALOX12 inh inconclusive
COc1cccc(C2c3c(ncn(-c4cccc(OC)c4)c3=N)Oc3ccc4ccccc4c32)c1 (stereo not drawn)	none (no result: Nrf2 activator, ERG Ets-DNA blk, ALOX12 inh)
O=C1N(c2ccccc2)c2ccccc2C1(Cc1ccncc1)Cc1ccncc1	ALOX12 inh 24µM!
Cc1cc(/C=C2/SC(=S)N(c3cccc(C(F)(F)F)c3)C2=O)c(C)n1-c1cccnc1	Nrf2 block 5.8µM, A549 viability inconclusive (no result: ALOX12 inh)
COc1ccc(-c2cc(Nc3cccc(Cl)c3)nc(C)n2)cc1	ALOX12 inh inconclusive (no result: Nrf2 activator, ERG Ets-DNA blk, Nrf2 block, A549 viability)
O=c1cc(-c2ccccc2)oc2c1ccc1ccccc12	none (no result: Nrf2 activator, ERG Ets-DNA blk, Nrf2 block, A549 viability, LDHA block)
COC(=O)c1c(-c2ccc(C)cc2)csc1NC(=O)Cc1ccc(OC)c(OC)c1	Nrf2 block 18µM
COc1ccc(CNC(=O)c2cnn(-c3ccc(OC)cc3)c2C2CCN(C(=O)OC(C)(C)C)CC2)cc1	Nrf2 block inconclusive
O=C(NCC1COc2ccccc2O1)c1cc(S(=O)(=O)N2CCOCC2)c(Cl)cc1Cl (stereo not drawn)	Nrf2 block 23µM, ALOX12 inh inconclusive
O=C1NC(=S)S/C1=C\c1ccc(SCc2ccccc2)o1	Nrf2 block 21µM, A549 viability inconclusive, ALOX12 inh 13µM
O=c1cc(-c2ccc(O)c(O)c2)oc2c1ccc1ccccc12	ERG Ets-DNA blk inconclusive, ALOX12 inh 0.35µM
COc1ccc2c3c([nH]c2c1)[C@@H](CO)N(Cc1ccccc1Cl)CC31CN(C(=O)C2CC2)C1	ALOX12 inh 16µM (no result: Nrf2 activator, ERG Ets-DNA blk, Nrf2 block, A549 viability, LDHA block)
COc1ccc2cc(CN(C)C(=O)c3ccc4c(c3)OCO4)ccc2c1	none (no result: Nrf2 activator, ERG Ets-DNA blk, Nrf2 block, A549 viability)
CC1CN(C(=O)c2cc(S(=O)(=O)N3CCN(c4ccccc4)CC3)ccc2Cl)CC(C)O1 (stereo not drawn)	Nrf2 block inconclusive
Cc1c(C(=O)O)sc2ncnc(N3CCCCC3C)c12 (stereo not drawn)	Nrf2 block inconclusive
COc1ccccc1OCC(=O)Nc1ccc(C(=O)Nc2ccccc2C(=O)O)cc1	none (no result: ERG Ets-DNA blk, Nrf2 block, A549 viability)
COc1ccc(C(=O)CCN(C)C)cc1	none (no result: Nrf2 activator, ERG Ets-DNA blk, Nrf2 block, A549 viability)
Fc1ccc(OCc2nc(C3CCCN3)no2)cc1 (stereo not drawn)	none (no result: Nrf2 activator, ERG Ets-DNA blk, Nrf2 block, A549 viability, LDHA block)
Cc1cc(SCC(=O)c2cccs2)n2nc(C)c(-c3ccc(Cl)cc3)c2n1	none
Cc1cc(C)n2nc(-c3ccco3)nc2n1	Nrf2 activator 13µM
O=[N+]([O-])c1cc2c(c(CSc3nnc(Nc4ccccc4)s3)c1)OCOC2	none
O=C(/C=C/c1ccccc1[N+](=O)[O-])N1CCc2ccccc2C1	Nrf2 activator 8.9µM, ALOX12 inh inconclusive
CC(=O)c1ccc(N2CCN(c3ccnc4cc(Cl)ccc34)CC2)cc1	Nrf2 block 1.6µM
O=C(Nc1ccc(OC(F)(F)F)cc1)N1CCN(c2ccnc3cc(Cl)ccc23)CC1	Nrf2 block 4.6µM, A549 viability inconclusive
C(=C\c1ccccn1)/c1ccncc1	ALOX12 inh inconclusive
CNC(=O)COC(=O)/C=C/c1ccco1	none
Cc1ccc(C(=O)/C=C/c2cc(Br)ccc2F)o1	ALOX12 inh inconclusive (no result: Nrf2 activator, ERG Ets-DNA blk, Nrf2 block, A549 viability)
CCOc1ccc(N(CC(=O)Nc2cccc(F)c2)S(=O)(=O)c2c(C)noc2C)cc1	Nrf2 block 13µM
NC(=O)c1cc(S(=O)(=O)Nc2ccc(OC(F)(F)F)cc2)cs1	Nrf2 block 18µM, ALOX12 inh inconclusive
COc1ccccc1CC(=O)Nc1nc(-c2ccc(F)c(F)c2)cs1	Nrf2 block 23µM
O=C1CC(c2ccc(O)c(O)c2)Oc2c1ccc(O)c2O (stereo not drawn)	ALOX12 inh 35µM
O=C(NCc1ccc(Cn2cncn2)cc1)c1ccccc1F	none (no result: Nrf2 activator, ERG Ets-DNA blk, Nrf2 block, A549 viability)
Cc1cc(N)ccc1-c1ccc(N)cc1C	ALOX12 inh inconclusive (no result: Nrf2 activator, ERG Ets-DNA blk, Nrf2 block, A549 viability)
Cc1nn(Cc2ccc(Cl)cc2)c(C)c1NC(=O)CCCn1nc(C)c([N+](=O)[O-])c1C	Nrf2 block 21µM, A549 viability inconclusive
Cc1cccc(C(=O)NC(=S)NC(C)c2ccccc2)c1 (stereo not drawn)	ALOX12 inh 6.3µM
Nc1nc(Nc2ccc(Cl)c(Cl)c2)nc(-c2cc3ccccc3o2)n1	ALOX12 inh inconclusive (no result: Nrf2 activator, ERG Ets-DNA blk, Nrf2 block, A549 viability)
COc1cccc(/C=C/c2ccc3cccc(O)c3n2)c1O	ALOX12 inh inconclusive (no result: Nrf2 activator, ERG Ets-DNA blk, Nrf2 block, A549 viability)
O=C(NC1(C(F)(F)F)C(=O)Nc2c1c(=O)[nH]c(=O)n2-c1ccc(F)cc1)c1cccs1 (stereo not drawn)	ALOX12 inh inconclusive (no result: Nrf2 activator, ERG Ets-DNA blk, Nrf2 block, A549 viability)
CC(NC(=O)COC(=O)/C=C/c1ccco1)c1ccccc1 (stereo not drawn)	Nrf2 activator 13µM
Cc1cccc(C)c1-n1ncc(C(=O)NCc2ccc3c(c2)OCO3)c1C1CCN(C(=O)OC(C)(C)C)CC1	Nrf2 block inconclusive, ALOX12 inh inconclusive
